Laboratory results from publication PMC11006913.
Changes are numbered by the printed parent chain.

Legend:
Assay in all cases: PBM; 200 nM protein, PBS
Details in all cases: dsDNA, one strand shown
SIX6 [1] = target: T1, SIX6 (Homo sapiens, UniProt O95475 114-200, L167I)
T1 sequence: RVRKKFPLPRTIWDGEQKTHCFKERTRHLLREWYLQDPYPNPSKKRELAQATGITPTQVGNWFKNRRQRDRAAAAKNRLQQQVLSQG

SIX6 [2] = target: T2, SIX6 (Homo sapiens, UniProt O95475 114-200, L143V)
T2 sequence: T1 sequence with L30V, I54L

SIX6 [3] = target: T3, SIX6 (Homo sapiens, UniProt O95475 114-200, H141N)
T3 sequence: T1 sequence with H28N, I54L

SIX6 [4] = target: T4, SIX6 (Homo sapiens, UniProt O95475 114-200, T165P)
T4 sequence: T1 sequence with T52P, I54L

SIX6 [5] = target: T5, SIX6 (Homo sapiens, UniProt O95475 114-200, L167M)
T5 sequence: T1 sequence with I54M

SIX6 [6] = target: T6, SIX6 (Homo sapiens, UniProt O95475 114-200, L143M)
T6 sequence: T1 sequence with L30M, I54L

SIX6 [7] = target: T7, SIX6 (Homo sapiens, UniProt O95475 114-200, L143I)
T7 sequence: T1 sequence with L30I, I54L

SIX6 [8] = target: T8, SIX6 (Homo sapiens, UniProt O95475 114-200, T165G)
T8 sequence: T1 sequence with T52G, I54L

SIX6 [9] = target: T9, SIX6 (Homo sapiens, UniProt O95475 114-200, T139Q)
T9 sequence: T1 sequence with T26Q, I54L

SIX6 [10] = target: T10, SIX6 (Homo sapiens, UniProt O95475 114-200, T165A)
T10 sequence: T1 sequence with T52A, I54L

SIX6 [11] = target: T11, SIX6 (Homo sapiens, UniProt O95475 114-200, L167V)
T11 sequence: T1 sequence with I54V

SIX6 [12] = target: T12, SIX6 (Homo sapiens, UniProt O95475 114-200)
T12 sequence: T1 sequence with I54L

SIX6 [13] = target: T13, SIX6 (Homo sapiens, UniProt O95475 114-200, T165I)
T13 sequence: T1 sequence with T52I, I54L

HOXA2 [14] = target: HOXA2 (Homo sapiens, UniProt O43364 129-215, R185T)
HOXA2 [15] = target: HOXA2 (Homo sapiens, UniProt O43364 129-215)
Chain of HOXA2 (Homo sapiens, UniProt O43364 129-215) (O43364 129-215): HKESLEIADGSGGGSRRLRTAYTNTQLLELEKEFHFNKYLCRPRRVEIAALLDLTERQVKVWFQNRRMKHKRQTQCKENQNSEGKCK

Chain of HOXA2 (Homo sapiens, UniProt O43364 129-215, R185T) (O43364 129-215 R185T): as the sequence (O43364 129-215) above, with R57T counted along it

Row | Sequence | binding signal (SIX6 [1]) | binding signal (SIX6 [2]) | binding signal (SIX6 [3]) | binding signal (SIX6 [4]) | binding signal (SIX6 [5]) | binding signal (SIX6 [6]) | binding signal (SIX6 [7]) | binding signal (SIX6 [8]) | binding signal (SIX6 [9]) | binding signal (SIX6 [10]) | binding signal (SIX6 [11]) | binding signal (SIX6 [12]) | binding signal (SIX6 [13]) | binding signal (HOXA2 [14]) | binding signal (HOXA2 [15])
1 | CCGGGCGC | 8.78 upbm affinity estimate (log intensity, higher = more binding, comparable within an allelic series) | 8.67 upbm affinity estimate (log intensity, higher = more binding, comparable within an allelic series) | 8.71 upbm affinity estimate (log intensity, higher = more binding, comparable within an allelic series) | 8.75 upbm affinity estimate (log intensity, higher = more binding, comparable within an allelic series) | 8.72 upbm affinity estimate (log intensity, higher = more binding, comparable within an allelic series) | 8.66 upbm affinity estimate (log intensity, higher = more binding, comparable within an allelic series) | 8.69 upbm affinity estimate (log intensity, higher = more binding, comparable within an allelic series) | 8.73 upbm affinity estimate (log intensity, higher = more binding, comparable within an allelic series) | 8.6 upbm affinity estimate (log intensity, higher = more binding, comparable within an allelic series) | 8.69 upbm affinity estimate (log intensity, higher = more binding, comparable within an allelic series) | 8.69 upbm affinity estimate (log intensity, higher = more binding, comparable within an allelic series) | 8.66 upbm affinity estimate (log intensity, higher = more binding, comparable within an allelic series) | 8.72 upbm affinity estimate (log intensity, higher = more binding, comparable within an allelic series) | – | –
2 | AGCGCCCG | 9.03 upbm affinity estimate (log intensity, higher = more binding, comparable within an allelic series) | 8.99 upbm affinity estimate (log intensity, higher = more binding, comparable within an allelic series) | 9.03 upbm affinity estimate (log intensity, higher = more binding, comparable within an allelic series) | 9.05 upbm affinity estimate (log intensity, higher = more binding, comparable within an allelic series) | 9.04 upbm affinity estimate (log intensity, higher = more binding, comparable within an allelic series) | 9.02 upbm affinity estimate (log intensity, higher = more binding, comparable within an allelic series) | 8.98 upbm affinity estimate (log intensity, higher = more binding, comparable within an allelic series) | 8.98 upbm affinity estimate (log intensity, higher = more binding, comparable within an allelic series) | 8.94 upbm affinity estimate (log intensity, higher = more binding, comparable within an allelic series) | 8.98 upbm affinity estimate (log intensity, higher = more binding, comparable within an allelic series) | 8.97 upbm affinity estimate (log intensity, higher = more binding, comparable within an allelic series) | 8.99 upbm affinity estimate (log intensity, higher = more binding, comparable within an allelic series) | 9 upbm affinity estimate (log intensity, higher = more binding, comparable within an allelic series) | – | –
3 | CGCTCCGC | 8.79 upbm affinity estimate (log intensity, higher = more binding, comparable within an allelic series) | 8.89 upbm affinity estimate (log intensity, higher = more binding, comparable within an allelic series) | 8.83 upbm affinity estimate (log intensity, higher = more binding, comparable within an allelic series) | 8.94 upbm affinity estimate (log intensity, higher = more binding, comparable within an allelic series) | 8.9 upbm affinity estimate (log intensity, higher = more binding, comparable within an allelic series) | 8.87 upbm affinity estimate (log intensity, higher = more binding, comparable within an allelic series) | 8.84 upbm affinity estimate (log intensity, higher = more binding, comparable within an allelic series) | 8.81 upbm affinity estimate (log intensity, higher = more binding, comparable within an allelic series) | 8.84 upbm affinity estimate (log intensity, higher = more binding, comparable within an allelic series) | 8.85 upbm affinity estimate (log intensity, higher = more binding, comparable within an allelic series) | 8.79 upbm affinity estimate (log intensity, higher = more binding, comparable within an allelic series) | 8.81 upbm affinity estimate (log intensity, higher = more binding, comparable within an allelic series) | 8.82 upbm affinity estimate (log intensity, higher = more binding, comparable within an allelic series) | – | –
4 | CGGGCCCC | 8.63 upbm affinity estimate (log intensity, higher = more binding, comparable within an allelic series) | 8.6 upbm affinity estimate (log intensity, higher = more binding, comparable within an allelic series) | 8.71 upbm affinity estimate (log intensity, higher = more binding, comparable within an allelic series) | 8.8 upbm affinity estimate (log intensity, higher = more binding, comparable within an allelic series) | 8.68 upbm affinity estimate (log intensity, higher = more binding, comparable within an allelic series) | 8.6 upbm affinity estimate (log intensity, higher = more binding, comparable within an allelic series) | 8.75 upbm affinity estimate (log intensity, higher = more binding, comparable within an allelic series) | 8.71 upbm affinity estimate (log intensity, higher = more binding, comparable within an allelic series) | 8.68 upbm affinity estimate (log intensity, higher = more binding, comparable within an allelic series) | 8.73 upbm affinity estimate (log intensity, higher = more binding, comparable within an allelic series) | 8.59 upbm affinity estimate (log intensity, higher = more binding, comparable within an allelic series) | 8.64 upbm affinity estimate (log intensity, higher = more binding, comparable within an allelic series) | 8.66 upbm affinity estimate (log intensity, higher = more binding, comparable within an allelic series) | – | –
5 | CTCGGGCC | 9.05 upbm affinity estimate (log intensity, higher = more binding, comparable within an allelic series) | 8.95 upbm affinity estimate (log intensity, higher = more binding, comparable within an allelic series) | 9.05 upbm affinity estimate (log intensity, higher = more binding, comparable within an allelic series) | 9.01 upbm affinity estimate (log intensity, higher = more binding, comparable within an allelic series) | 8.95 upbm affinity estimate (log intensity, higher = more binding, comparable within an allelic series) | 9.01 upbm affinity estimate (log intensity, higher = more binding, comparable within an allelic series) | 9.02 upbm affinity estimate (log intensity, higher = more binding, comparable within an allelic series) | 9.14 upbm affinity estimate (log intensity, higher = more binding, comparable within an allelic series) | 9.13 upbm affinity estimate (log intensity, higher = more binding, comparable within an allelic series) | 9.09 upbm affinity estimate (log intensity, higher = more binding, comparable within an allelic series) | 9.03 upbm affinity estimate (log intensity, higher = more binding, comparable within an allelic series) | 9.02 upbm affinity estimate (log intensity, higher = more binding, comparable within an allelic series) | 9.02 upbm affinity estimate (log intensity, higher = more binding, comparable within an allelic series) | – | –
6 | AGATATAC | 11 upbm affinity estimate (log intensity, higher = more binding, comparable within an allelic series) | 10.4 upbm affinity estimate (log intensity, higher = more binding, comparable within an allelic series) | 10.8 upbm affinity estimate (log intensity, higher = more binding, comparable within an allelic series) | 9.92 upbm affinity estimate (log intensity, higher = more binding, comparable within an allelic series) | 10.9 upbm affinity estimate (log intensity, higher = more binding, comparable within an allelic series) | 10.9 upbm affinity estimate (log intensity, higher = more binding, comparable within an allelic series) | 10.4 upbm affinity estimate (log intensity, higher = more binding, comparable within an allelic series) | 11 upbm affinity estimate (log intensity, higher = more binding, comparable within an allelic series) | 10.9 upbm affinity estimate (log intensity, higher = more binding, comparable within an allelic series) | 10.8 upbm affinity estimate (log intensity, higher = more binding, comparable within an allelic series) | 10.7 upbm affinity estimate (log intensity, higher = more binding, comparable within an allelic series) | 10.9 upbm affinity estimate (log intensity, higher = more binding, comparable within an allelic series) | 10.8 upbm affinity estimate (log intensity, higher = more binding, comparable within an allelic series) | 8.17 upbm affinity estimate (log intensity, higher = more binding, comparable within an allelic series) | 8.19 upbm affinity estimate (log intensity, higher = more binding, comparable within an allelic series)
